Active and inactive are the calls of the source. Calls come from the whole dose curve; as a rule, active = well fitted curve in the direction sought with a large enough effect in the repeat runs; inconclusive = weak or mixed curves; inactive = flat fitted curve, though single readings scatter.
Assay: qHTS assay to test for compound auto fluorescence at 590 nm (red) in HEK293 cell free culture (AID 720683)
Settings: cell-free medium autofluorescence, Ex540/Em590 red; series mostly up to 91.3 µM; fluorescence, % of fluorescent control: at the top concentration
Text: U.S. Tox21 Program National Center for Advancing Translational Sciences [NCATS] NIH Chemical Genomics Center [NCGC] U.S. Environmental Protection Agency [EPA] National Institutes of Environmental Health Sciences [NIEHS] National Toxicology Program [NTP] U.S. Food and Drug Administration [FDA] Tox21 Assay Overview: Compound auto fluorescence often interferes with screening of the compound library against various biological targets and signaling pathways. Some of these compounds may have fluorophoric properties. Such properties may interfere with the assay outputs resulting in false positives and/or negatives. To decrease such complications and ensure the compound activities are relevant in terms of biological response, the Tox21 10K compound library was screened for auto fluorescence. From the fluorophores used as reporter signals in our screening assays, the auto fluorescence equivalencies of compounds against three fluorophores have been evaluated: Triamterene, Fluorescein and Rose Bengal sodium for blue, green and red fluorescence, respectively. The fluorescence intensities were measured using Excitation/Emission wavelengths at 405/460nm, 485/535nm and 540/590nm for blue, green and red labels, respectively. This assay includes the red fluorescence data.
Tox21 Assay Protocol Summary: 5 uL of culture medium (DMEM containing 10% FBS) per well was dispensed into black wall/clear bottom 1536-well plates using a Multidrop Combi Dispenser (ThermoFisher Scientific, Waltham, MA). After 23 nL compound or DMSO vehicle was transferred into assay plate by a pintool work station (Kalypsys, San Diego, CA), fluorescence intensities in the assay plates were measured by an Envision (PerkinElmer, Shelton, CT) plate reader using three labels for measuring blue, green and red fluorescence at […] 460, 535 and 590nm respectively.
% is set by controls: 0 for no effect and ±100 for the full control effect.

Compound | fluorescence, % of fluorescent control
COc1ccc2cc(CCC(C)=O)ccc2c1 | 0.474% [at 18.6 µM] (inactive)
CNC(C)=O | -0.0902% (inactive)
C=CC(C)(CCC=C(C)C)OC(=O)C(C)C (stereo not given) | 0.0693% (inactive)
C=COCCCCO | -0.467% (inactive)
C=CCCCCCCCCOC(C)=O | -0.153% (inactive)
Cc1ccc(O)c([N+](=O)[O-])c1 | -0.562% [at 95.7 µM] (inactive)
O=S(=O)(O)CC(O)CCl (stereo not given) | 0.0597% (inactive)
CC/C=C/CCCCCCCCCCOC(C)=O | -0.0591% (inactive)
COC(=O)c1ccc(C(=O)O)cc1 | -0.285% (inactive)
NS(=O)(=O)c1cc2c(cc1C(F)(F)F)NCNS2(=O)=O | 0.0039% [at 18.6 µM] (inactive)
O=CN1CCCCC1 | 0.453% (inactive)
COC(=O)C(c1ccccc1Cl)N1CCc2sccc2C1 (stereo not given) | -0.0556% [at 46 µM] (inactive)
COc1cc(C(=O)NC2CCCNC2)cc(OC)c1OC (stereo not given) | 0.327% [at 46 µM] (inactive)
N#CC1(N)CCCCC1 | -0.0118% [at 95.7 µM] (inactive)
CC(=O)Nc1ccc(OCCOCCOc2ccc(NC(C)=O)cc2)cc1 | -0.565% [at 46 µM] (inactive)
Cc1ccc(O)c(C(=O)c2ccccc2)c1 | 0.0761% (inactive)
Cc1ccc(N)nc1 | -0.046% (inactive)
CCc1ncc(C)[nH]1 | 0.171% (inactive)
CCOCCOCCOC(C)=O | 0.0779% [at 95.7 µM] (inactive)
O=Cc1ccc(C(=O)O)cc1 | -0.345% [at 95.7 µM] (inactive)

Compound | fluorescence, % of fluorescent control
N=C(N)N | 0.711% [at 46 µM] (inactive)
CCCC(C)C(O)CC (stereo not given) | -0.168% (inactive)
CC1(C)C(=O)C(C)(C)C1=O | -0.435% (inactive)
CCc1ccc(CC)cc1 | -0.18% (inactive)
CC(C)(C)OC=O | -0.5% [at 95.7 µM] (inactive)
CC(C)CC(O)Cc1ccccc1 (stereo not given) | -0.139% (inactive)
O=C1c2ccccc2C(=O)N1CO | -0.186% [at 95.7 µM] (inactive)
COC(=O)/C=C(\C)CCC=C(C)C | 0.0576% (inactive)
CCCCCCCCCCCC(C)=O | -0.0394% (inactive)
C/C=C(\C)C(=O)OC/C=C(\C)CCC=C(C)C | -0.164% (inactive)
C=CC(=O)OCC[N+](C)(C)C | -0.0113% (inactive)
CC[N+](C)(CC)CC | 0.0101% (inactive)
O=C1Nc2ccccc2C1=O | 0.0784% (inactive)
CCCCCCC(O)CO (stereo not given) | -0.0466% (inactive)
O=c1[nH]c(=O)c2cn[nH]c2[nH]1 | 0.0008% (inactive)
CC(=O)SC[C@@H](C)C(=O)N1CCC[C@H]1C(=O)N[C@@H](Cc1ccccc1)C(=O)O | -0.176% [at 46 µM] (inactive)
c1coc(Cn2cccc2)c1 | 0.0141% (inactive)
Cc1ccc2ccccc2n1 | 0.219% (inactive)
C[Si](C)(C)O[Si](O)(O)O | 0.053% (inactive)
NNC(=O)OCc1ccccc1 | 0.031% (inactive)

— PubChem BioAssay (Tox21)
